Rows were chosen to be rich in hits. Some 4.1% of all compounds tested hit in one or more screens of this group.
DAX1 inh-1 – inhibitors of DAX1 repression of SF-1 activated StAR promoter; actives 1.1% (n = 370,000); AID 652010; inhibition, % at 6.8 µM; HEK293T StAR-luciferase reporter, SF-1/DAX-1 repression relief;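 active = inhibition above the mean over all tested compounds plus 3 SD, cut at about 3.6% in these data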;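 also: higher inhibition means more luminescence from relief of DAX-1 repression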
hgDAF12 agonist – agonists of H. glycines DAF-12 nuclear receptor | HEK293 GAL4-hgDAF12 UAS-luciferase reporter, agonist luminescence; normalized to butyrate control | activation, % at 6.8 µM | actives 1.8% (n = 370,000);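 active = activation above a cutoff set at the mean of all screened compounds plus 3 SD, cut at about 10% in these data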
hcDAF12 agonist – activates DAF-12 receptor from parasite H. contortus; HEK293 hcDAF-12 lit1-tk-luc reporter, luminescence; 0% DMSO, 100% Δ7-dafachronic acid; activation, % at 6.8 µM; actives 1.4% (n = 370,000); AID 652067;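 active = activation above the mean of all tested compounds plus 3 SD, cut at about 5.5% in these data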
ssDAF-12 act – S. stercoralis DAF-12 activation, primary screen. HEK293 ssDAF-12/GRIP1 lit1-tk-luc reporter, luminescence; % of 3 µM dafachronic acid response. activation, % at 6.8 µM. actives 1% (n = 370,000). AID 652126;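 active = activation above the mean over all tested compounds plus 3 SD, cut at about 0.9% in these data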
DAX1 inh-2 – inhibits human nuclear receptor DAX1; actives 0.99% (n = 340,000); HEK293 Gal4-DAX1 luciferase reporter, luminescence; inhibition, % at 6.75 µM; P51843;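 active = inhibition above the mean over all tested compounds plus 3 SD, cut at about 4.2% in these data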;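 also: inhibition shows as a rise in luminescence from relieved DAX1 repression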
hgDAF12 conf – confirmation of H. glycines DAF-12 agonists. shares compounds with hgDAF12 agonist. HEK293 GAL4-hgDAF12 luciferase reporter, agonist mode; percent of butyrate response. activation, % at 6.8 µM. actives 80% (n = 3,300);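 active = mean activation over triplicate wells above the hit cutoff derived from the earlier primary screen, cut at about 11% in these data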
LXR ag 2 – activates human LXR-beta, counter-screen for DAF-12 agonists | HEK293 Gal4-LXR luciferase reporter, 24 h | 3,300 tested, under 10 active | shares compounds with hgDAF12 agonist | activation, % at 6.8 µM;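 active = mean activation of the triplicate above a set limit carried over from the primary screen, none filed active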
Target sequence (P55055 whole entry, looked up, the tested form may be a part): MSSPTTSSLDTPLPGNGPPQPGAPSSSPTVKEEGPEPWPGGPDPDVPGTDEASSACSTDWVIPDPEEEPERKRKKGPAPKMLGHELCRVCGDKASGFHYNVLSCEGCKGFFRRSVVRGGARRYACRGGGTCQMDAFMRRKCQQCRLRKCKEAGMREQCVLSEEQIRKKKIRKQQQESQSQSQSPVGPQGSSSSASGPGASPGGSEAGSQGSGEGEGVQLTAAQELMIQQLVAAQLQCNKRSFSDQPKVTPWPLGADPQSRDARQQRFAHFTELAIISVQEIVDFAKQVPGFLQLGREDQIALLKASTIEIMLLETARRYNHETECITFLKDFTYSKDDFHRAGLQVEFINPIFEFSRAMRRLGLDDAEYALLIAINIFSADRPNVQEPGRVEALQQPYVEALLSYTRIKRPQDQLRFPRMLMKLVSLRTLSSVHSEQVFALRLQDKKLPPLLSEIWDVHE
Numbers stand for hits; 0 = inactive; - = no result given.

SMILES | DAX1 inh-1 | hgDAF12 agonist | hcDAF12 agonist | ssDAF-12 act | DAX1 inh-2 | hgDAF12 conf | LXR ag 2
Cn1ccc2cc(S(=O)(=O)N3CCN(S(=O)(=O)c4c(F)cccc4F)CC3)ccc21 | - | 0 | 0 | 0 | - | - | -
O=C(Nc1nc2ccccc2[nH]1)c1cccc([N+](=O)[O-])c1 | 0 | 16 | 0 | 0 | 0 | 14 | 0
Cc1nn(C)cc1/C=C/C(=O)c1ccccc1 | 0 | 18.1 | 0 | 0 | 0 | 16.2 | 0
Clc1cccc(Nc2nc(-c3ccncc3)cs2)c1 | 0 | 13.6 | 0 | 0 | 0 | 0 | 0
O=C(COc1ccc(Br)cc1Cl)NC(=S)N1CCc2ccccc21 | 0 | 13 | 6.2 | 1.0 | 0 | 0 | 0
COc1ccccc1C(=O)Nc1ccccn1 | 0 | 14.0 | 0 | 0 | 0 | 13.2 | 0
COc1ccc(Nc2nc(N)c([N+](=O)[O-])c(NCCO)n2)cc1 | 0 | 0 | 0 | 0 | - | - | -
Cc1cc(NCCCn2ccnc2)n2nc(-c3ccc(Cl)cc3)cc2n1 | 0 | 0 | 0 | 0 | 0 | - | -
COC(=O)[C@H](C(C)C)N1Cc2nnn(Cc3ccc(C)cc3)c2-c2cc(F)ccc2S1(=O)=O | 0 | 0 | 0 | 0 | - | - | -
COc1cccc(-c2noc(-c3cccnc3)n2)c1 | 0 | 13.9 | 0 | 0 | 4.2 | 15.2 | 0
O=[N+]([O-])c1ccc(/C=N/NC(=S)Nc2ccccc2F)o1 | 0 | 0 | 0 | 0 | 0 | - | -
COC(=O)[C@]12C[C@H](CC(=O)NCc3cccc(C(F)(F)F)c3)C(=O)N(Cc3ccc(Cl)cc3Cl)C1=C[C@H](C(C)(C)C)O[C@@H]2C | 0 | 0 | 0 | 0 | - | - | -
O=C(C=C1SCCS1)/C=C/c1ccco1 | 3.7 | 15 | 0 | 0 | 0 | 14 | 0
Cc1noc(C)c1COc1cccc(C(=O)NCc2cccc(Cl)c2)c1 | 0 | 0 | 0 | 0 | 0 | - | -
COc1cc2c(c(OC)c1OC)-c1ccc(N(C)CC(OC)OC)c(=O)cc1[C@@H](NC(C)=O)CC2 | 0 | 0 | 0 | 0 | 0 | - | -
O=C(NC1CCCCC1)c1cc(-c2ccccc2O)on1 | 0 | 13 | 0 | 0 | 0 | 15 | 0
CCC(C)NC(=O)c1cc(-c2ccccc2O)on1 (centres undefined) | 0 | 14 | 0 | 0 | 0 | 0 | 0
CN(C)c1cccc(C(=O)Nc2nc3ccccc3[nH]2)c1 | 0 | 15 | 0 | 0 | 0 | 0 | 0
Cc1ccccc1Cn1cc(NC(=O)c2cc(-c3ccco3)on2)cn1 | 0 | 39.0 | 0 | 0 | 0 | 0 | 0
CCOC(=O)c1ccc(OS(=O)(=O)c2ccccc2)c(OC)c1 | 0 | 16.2 | 0 | 0 | 0 | 11.5 | 0
Cc1ccc(-c2nc3c4ccccc4ccn3c2Cc2cccc(Cl)c2)cc1 | 0 | 0 | 0 | 0 | - | - | -
COC(=O)[C@]12C[C@H](CC(=O)NCc3ccccc3)C(=O)N(Cc3ccco3)C1=C[C@H](C(C)(C)C)O[C@@H]2C | 0 | 0 | 0 | 0 | - | - | -
O=C(CSC1CCc2ccccc21)NNC(=O)Nc1ccc(Cl)cc1 (centres undefined) | 0 | 16.2 | 6.5 | 0 | - | 0 | 0
COc1ccc(Sc2cccc3c2S(=O)(=O)N([C@H](C)c2ccccc2)C[C@@H](COCc2ccccc2)O3)cc1OC | 0 | 0 | 0 | 0 | - | - | -
O=C(Nc1ccc2c(c1)OCO2)N1CCC(c2nc3ccc(Cl)cc3[nH]2)CC1 | 0 | 0 | 0 | 0 | - | - | -
O=C1C[C@@H](c2ccccc2)N=C2N(Cc3ccc4c(c3)OCO4)C/C(=C/c3ccccc3)N12 | 0 | 0 | 0 | 0 | - | - | -
O=C(c1ccc(F)cc1)N1CCN2C(=O)c3ccccc3C12c1ccccc1 (centres undefined) | 0 | 0 | 0 | 0 | 0 | - | -
CC(C)n1cc(NC(=O)c2cc(-c3ccccc3)on2)cn1 | 0 | 14.2 | 0 | 0 | 0 | 16.1 | 0
COC(=O)C1=C(C)N(Cc2ccccc2C(F)(F)F)C(=NCc2ccc3c(c2)OCO3)NC1CCc1ccccc1 (centres undefined) | 0 | 0 | 0 | 0 | - | - | -

Bioassay records from PubChem.
